Screening data from PubChem BioAssay.
Shown are actives, neighbours in structure and some others; about 4.1% of the full set was active somewhere.
tim23-1 inh: growth inhibitors of tim23-1 mutant yeast. S. cerevisiae tim23-1 growth, BacTiter-Glo luminescence, 24 h. 330,000 tested, 1.3% active. inhibition, % at 20 µM. AID 463212;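 active = growth inhibition of the mutant yeast at or above 50%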;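 also: temperature-sensitive mutant grown at 25 °C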
TIM10 inh: inhibits growth of TIM10 yeast strain | inhibition, % at 10 µM | S. cerevisiae TIM10 strain growth, BacTiter-Glo luminescence, 24 h | 330,000 tested, 1.4% active;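 active = inhibition of 40% or more at the single tested concentration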;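 also: wild-type TIM10 isogenic control strain grown at permissive 25 °C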
tim10-1 inh: tim10-1 yeast growth inhibition. S. cerevisiae tim10-1 ts strain growth, BacTiter-Glo, 24 h. inhibition, % at 20 µM. 330,000 tested, 2.2% active;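 active = inhibition of at least 40%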;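 also: mutant grown at 25 °C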
NALP1 inh: blocks the NALP1 inflammasome reconstituted in yeast | 280,000 tested, 0.61% active | S. cerevisiae NALP1/ASC/caspase-1 growth, X-gal OD620, 72 h | inhibition, % at 10 µM; in the data active = inhibition mostly above about 24%, no sharp cut-off; inactive = mostly below about 32%
NLRP3 yeast inh: inhibitors of NALP3 inflammasome in yeast; AID 2825; 330,000 tested, 0.39% active; Yeast reconstituted NLRP3/ASC/caspase-1, beta-gal luminescence, 24 h; inhibition, % at 10 µM;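 active = inhibition of 50% or more; inactive = inhibition below 50%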
NALP3 yeast conf: NALP3 inhibition confirmation in yeast | yeast expressing human NALP3, luminescence | 1,300 tested, 81% active | AID 435006 | inhibition, % at 10 µM | shares compounds with NLRP3 yeast inh; in the data active = inhibition above about 48%
Casp1 ASC ctr: caspase-1-ASC yeast counter-screen hit. shares compounds with NLRP3 yeast inh. yeast expressing Caspase-1-ASC, luminescence counter screen. inhibition, % at 10 µM. 1,000 tested, 66% active. AID 488784
NALP3 retest: yeast NALP3 inhibition, confirmed on retest; shares compounds with NLRP3 yeast inh; yeast expressing human NALP3, luminescence read-out; inhibition, % at 10 µM; 1,000 tested, 53% active; AID 488794
tim10-1 confirm: tim10-1 yeast growth inhibition, confirmed; shares compounds with tim10-1 inh; S. cerevisiae tim10-1 ts strain growth, BacTiter-Glo, 24 h; inhibition, % at 20 µM; 7,400 tested, 56% active;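 active = inhibition of yeast growth at or above a set limit in either of two repeat tests at 20 µM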;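 also: tim10-1 mutant grown at permissive 25 °C to find synthetic lethal compounds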
TIM10 conf: TIM10 yeast growth inhibition, confirmed; shares compounds with TIM10 inh; S. cerevisiae tim10 strain growth, BacTiter-Glo luminescence, 24 h; inhibition, % at 10 µM; 4,600 tested, 63% active;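 active = inhibition of yeast growth at or above a set limit in either of two replicates at 10 µM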; also: this counterscreen used the strain with wild-type TIM10
tim23-1 confirm: confirmation of tim23-1 mutant yeast growth inhibitors; shares compounds with tim23-1 inh; S. cerevisiae tim23-1 growth, BacTiter-Glo luminescence, 24 h; 4,400 tested, 83% active; inhibition, % at 20 µM; AID 463218;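 active = inhibition above about 39% in either of two replicate wells at 20 µM, limit read from the data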;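 also: temperature-sensitive tim23-1 mutant grown at 25 °C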
Of the large screens only hits and unclear results are named; the others gave an inactive call (follow-up assays come after a bar, where shown). Rule as the data show it, unless noted: active = inhibition above about 50%; inactive = the rest.

S=C(NCc1cccs1)Nc1ccccc1Cl	none
C=CCSc1n[nH]c(-c2ccc(OCCC)cc2)n1	tim23-1 inh 66.5, TIM10 inh 45.8, NLRP3 yeast inh 56.6 | NALP3 yeast conf 72.8 | Casp1 ASC ctr 56.2 | NALP3 retest inactive | TIM10 conf 41.1 | tim23-1 confirm 37.9
O=C(Oc1cc(=O)oc2c1c(=O)n1c3c(cccc23)CC1)c1ccccc1	tim23-1 inh 58, TIM10 inh 41, NLRP3 yeast inh 64 | NALP3 yeast conf 76 | Casp1 ASC ctr 56 | NALP3 retest 63 | TIM10 conf inactive | tim23-1 confirm 66
CCCCCCCn1c(=O)c(C(=O)OC)c(N)c2ccccc21	tim23-1 inh 52.8, NLRP3 yeast inh 68.3 | NALP3 yeast conf 60.5 | Casp1 ASC ctr 93.3 | NALP3 retest 83.9 | tim23-1 confirm 49.6
O=C(Nc1ccc(Nc2ccccc2)cc1)c1ccc(Br)o1	tim23-1 inh 52, tim10-1 inh 41, NLRP3 yeast inh 66 | NALP3 yeast conf 76 | Casp1 ASC ctr 76 | NALP3 retest 74 | tim10-1 confirm 33 | tim23-1 confirm 80
O=C1CC(N2CCN(c3ccc(F)cc3)CC2)C(=O)N1c1ccc2c(c1)OCO2 (stereo not given)	none
COc1ccc(NC(=O)CN(C)CC(=O)NCCc2ccc(F)cc2)cc1	none (no result: NALP1 inh)
Cc1cc(NC(=O)CCSc2ccccc2)no1	none
CCOC(=O)N1CCN(S(=O)(=O)c2ccc(C(=O)Nc3nnc(C4CC4)o3)cc2)CC1	none
Cc1cccc(C(=O)O/N=C(\N)Cc2cccc3ccccc23)c1	tim23-1 inh 81, TIM10 inh 77, tim10-1 inh 43, NLRP3 yeast inh 53 | NALP3 yeast conf 65 | Casp1 ASC ctr inactive | NALP3 retest 64 | tim10-1 confirm 30 | TIM10 conf 84 | tim23-1 confirm 64
COc1ccccc1OCC(=O)N(Cc1nc(-c2ccccc2)no1)C1CCCCC1	tim23-1 inh 52, tim10-1 inh 42 | tim10-1 confirm 31 | tim23-1 confirm 51
COc1ccnc2c1c(=O)n(Cc1cccc(Cl)c1)c(=O)n2C	none
O=C(Nc1cccc(Cl)c1)C1CCCCC1	tim23-1 inh 66, NLRP3 yeast inh 50 (no result: NALP1 inh) | NALP3 yeast conf 55 | Casp1 ASC ctr inactive | NALP3 retest inactive | tim23-1 confirm 69
Cc1sc2ncnc(Sc3nnnn3-c3ccc(Cl)cc3)c2c1C	none
CN(C)NC(=S)NC(=O)C12CC3CC(CC(C3)C1)C2	none
CC(=O)n1cc(N(C(=O)CCl)c2ccc(Cl)cc2)c2ccccc21	tim23-1 inh 64, tim10-1 inh 48 | tim10-1 confirm 46 | tim23-1 confirm 41
COc1ccc(C(=O)Nc2nc3ccccc3[nH]2)cc1	tim23-1 inh 60, NLRP3 yeast inh 51 | NALP3 yeast conf 81 | Casp1 ASC ctr 60 | NALP3 retest inactive | tim23-1 confirm 61
NC(=S)N/N=C/c1ccc(C23CC4CC(CC(C4)C2)C3)cc1	tim23-1 inh 75, NLRP3 yeast inh 64 | NALP3 yeast conf inactive | tim23-1 confirm 68
O=C(CCN1C(=O)C2C3CC(C(Br)C3Br)C2C1=O)OCC(=O)c1ccccc1 (stereo not given)	none
CC(C)(C)C1CCC(=NOC(=O)c2ccc(F)cc2)CC1 (stereo not given)	tim23-1 inh 67.0, TIM10 inh 84.6, tim10-1 inh 44.8, NLRP3 yeast inh 58.6 | NALP3 yeast conf 78.7 | Casp1 ASC ctr 53.8 | NALP3 retest inactive | tim10-1 confirm inactive | TIM10 conf 83.0 | tim23-1 confirm 62.5
